In PubChem BioAssay (Tox21) one finds Potency data, which are given here for 18 compounds.

A short description of assay [1]: Caspase-3/7 induction in HepG2 cells by small molecules, qHTS assay (AID 1346978). Note: nearly all actives have a fitted effect of over 15% in size. Note: potency is the fitted concentration of half-maximal effect. An outline of the steps: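 Wild-type HepG2 cells, 2,000/well, settled 5 hr at 37 C and 5% CO2, then compound-treated for 17 hr; caspase-3/7 activity read by luminescent Caspase-Glo 3/7 after 30 min at room temperature.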
Background: qHTS replaces the single test concentration by a dilution series.

A short description of assay [2]: Caspase-3/7 induction in CHO-K1 cells by small molecules, qHTS cell viability counter screen (AID 1346979). Note: nearly all actives have a fitted effect of over 35% in size. Note: potency is the fitted concentration of half-maximal effect. The procedure, abridged:
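Wild-type CHO-K1 cells (1,500/well) treated with compound after 5 h plating; after 16 h at 37C, viability read as CellTiter-Fluor fluorescence following 1 h reagent incubation, in the same wells as the caspase read.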

The nature of assay [3]: Caspase-3/7 induction in CHO-K1 cells by small molecules, qHTS assay (AID 1346980). Note: nearly all actives have a fitted effect of over 15% in size. The procedure, abridged: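 Wild-type CHO-K1 cells exposed to compounds for 17hr at 37 C, 5% CO2. Caspase-3/7 activity then measured by Caspase-Glo 3/7 luminescence after 30min at room temperature.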
Assay [4] can be described thus: Caspase-3/7 induction in HepG2 cells by small molecules, qHTS cell viability counter screen (AID 1346981). Note: nearly all actives have a fitted effect of over 30% in size. Note: potency is the fitted concentration of half-maximal effect. The procedure, abridged:
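CellTiter-Fluor fluorescence measured viability in the same wells used for Caspase-Glo 3/7. HepG2 (wild type) at 2,000 cells/well were pre-incubated 5 hr, dosed, and given reagent at 16 hr, with 1 hr further at 37C.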

Assay [5] concerns the target Cytochrome P450 2D6 (Homo sapiens) (UniProt P10635). The experiment in a line: Cytochrome P450 Family 2 Subfamily D Member 6 (CYP2D6) small molecule antagonists: luciferase reporter qHTS assay (AID 1671196). Note: nearly all actives have a fitted effect of over 50% in size. Note: potency is the fitted concentration of half-maximal effect. An outline of the steps: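 CYP2D6 activity was followed as luminescence from its luciferin product after a 1 h NADPH-driven reaction at room temperature. Enzyme-substrate mix and compound were pre-incubated for 10 min, and the signal was read 20 min after adding detection reagent.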
On the technique in general: In a reporter assay the amount or activity of a reporter protein is the signal.

In assay [6] the target is Cytochrome P450 2C19 (Homo sapiens) (UniProt P33261). Put plainly: Cytochrome P450 Family 2 Subfamily C Member 19 (CYP2C19) small molecule antagonists: luciferase reporter qHTS assay (AID 1671197). Note: nearly all actives have a fitted effect of over 65% in size. Note: potency is the fitted concentration of half-maximal effect. The procedure, abridged:
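First, compounds are pinned into enzyme-substrate mix and held 10 min at room temperature. Second, NADPH regeneration solution is added and plates incubate 1 h at 37C. Third, detection reagent is added and luminescence read after 20 min.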

Assay [7] deals with Cytochrome P450 2C9 (Homo sapiens) (UniProt P11712). Put plainly: Cytochrome P450 Family 2 Subfamily C Member 9 (CYP2C9) small molecule antagonists: luciferase reporter qHTS assay (AID 1671198). Note: nearly all actives have a fitted effect of over 50% in size. Note: potency is the fitted concentration of half-maximal effect. An outline of the steps: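 P450-Glo proluciferin substrate with CYP2C9 enzyme; 10 min RT preincubation, then NADPH regeneration 1 h at 37C; luciferin detection reagent 20 min RT, luminescence in relative luminescence units.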
Cytochrome P450 2C9 (Homo sapiens), sequence (P11712 whole entry, looked up): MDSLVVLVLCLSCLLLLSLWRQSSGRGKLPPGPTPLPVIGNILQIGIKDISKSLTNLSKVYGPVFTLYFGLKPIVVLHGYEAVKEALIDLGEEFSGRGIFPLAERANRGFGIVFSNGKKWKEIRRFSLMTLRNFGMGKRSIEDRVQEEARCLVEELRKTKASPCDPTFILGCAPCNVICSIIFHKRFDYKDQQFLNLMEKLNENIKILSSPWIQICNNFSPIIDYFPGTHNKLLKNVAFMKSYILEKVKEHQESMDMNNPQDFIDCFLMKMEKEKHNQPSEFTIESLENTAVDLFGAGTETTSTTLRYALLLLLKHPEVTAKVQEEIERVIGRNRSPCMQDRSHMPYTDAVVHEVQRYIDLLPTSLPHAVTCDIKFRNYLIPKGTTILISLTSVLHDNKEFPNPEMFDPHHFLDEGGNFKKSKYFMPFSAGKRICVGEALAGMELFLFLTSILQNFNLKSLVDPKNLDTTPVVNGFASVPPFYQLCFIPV

Assay [8] deals with Cytochrome P450 1A2 (Homo sapiens) (UniProt P05177). Put plainly: Cytochrome P450 Family 1 Subfamily A Member 2 (CYP1A2) small molecule antagonists: luciferase reporter qHTS assay (AID 1671199). Note: nearly all actives have a fitted effect of over 50% in size. Note: potency is the fitted concentration of half-maximal effect. An outline of the steps:
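Luminescence from luciferin formed by CYP1A2 from a proluciferin substrate, read 20 min after detection reagent. Compound was pre-incubated 10 min with enzyme-substrate, and reaction started with NADPH regeneration solution for 1 h at room temperature; furafylline control.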

In assay [9] the target is Voltage-gated inwardly rectifying potassium channel KCNH2 (Homo sapiens) (UniProt Q12809). The experiment in a line: Human Ether-a-go-go-Related Gene (hERG) channel small molecule antagonists: fluorescence cell-based qHTS assay (AID 1671200). Note: nearly all actives have a fitted effect of over 50% in size. Note: potency is the fitted concentration of half-maximal effect. An outline of the steps: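 hERG-U2OS cells plated overnight at 37 C, loaded with FluxOR II dye 1 h at RT in dark; after 10 min, thallium stimulus added. Fluorescence (480/540 nm) read kinetically for 2 min at 1 s intervals.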
Voltage-gated inwardly rectifying potassium channel KCNH2 (Homo sapiens), sequence (Q12809 whole entry, looked up): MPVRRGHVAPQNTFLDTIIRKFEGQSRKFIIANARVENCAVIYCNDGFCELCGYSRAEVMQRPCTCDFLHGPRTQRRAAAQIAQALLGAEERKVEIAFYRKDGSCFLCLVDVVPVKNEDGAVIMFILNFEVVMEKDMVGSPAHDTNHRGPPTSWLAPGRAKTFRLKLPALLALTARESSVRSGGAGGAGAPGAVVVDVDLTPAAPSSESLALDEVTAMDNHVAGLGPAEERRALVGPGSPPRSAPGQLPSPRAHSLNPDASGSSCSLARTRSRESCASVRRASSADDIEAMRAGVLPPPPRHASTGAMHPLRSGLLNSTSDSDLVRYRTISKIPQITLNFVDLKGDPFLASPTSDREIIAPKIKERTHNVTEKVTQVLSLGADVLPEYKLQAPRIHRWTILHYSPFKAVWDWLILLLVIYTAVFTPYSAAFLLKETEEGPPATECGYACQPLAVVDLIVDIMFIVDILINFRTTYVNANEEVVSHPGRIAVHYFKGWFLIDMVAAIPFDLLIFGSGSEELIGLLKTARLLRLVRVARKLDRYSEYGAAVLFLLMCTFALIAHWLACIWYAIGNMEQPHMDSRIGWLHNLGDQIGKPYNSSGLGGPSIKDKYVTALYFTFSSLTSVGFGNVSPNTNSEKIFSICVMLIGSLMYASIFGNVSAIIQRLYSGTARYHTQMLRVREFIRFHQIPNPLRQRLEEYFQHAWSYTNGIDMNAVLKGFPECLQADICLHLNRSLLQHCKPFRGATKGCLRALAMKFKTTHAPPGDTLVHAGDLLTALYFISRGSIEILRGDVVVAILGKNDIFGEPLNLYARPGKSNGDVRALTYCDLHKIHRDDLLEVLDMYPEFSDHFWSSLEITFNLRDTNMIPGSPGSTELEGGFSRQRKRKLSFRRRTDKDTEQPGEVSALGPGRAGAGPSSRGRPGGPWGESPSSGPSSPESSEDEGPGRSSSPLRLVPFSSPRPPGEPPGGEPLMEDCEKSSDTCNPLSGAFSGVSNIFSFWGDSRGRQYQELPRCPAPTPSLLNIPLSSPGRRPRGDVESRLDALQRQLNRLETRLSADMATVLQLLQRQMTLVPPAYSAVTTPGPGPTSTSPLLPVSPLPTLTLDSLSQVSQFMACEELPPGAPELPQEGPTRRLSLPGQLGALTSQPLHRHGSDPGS

The target in assay [10] is Cytochrome P450 3A4 (Homo sapiens) (UniProt P08684). The experiment in a line: Cytochrome P450 Family 3 Subfamily A Member 4 (CYP3A4) small molecule antagonists: luciferase reporter qHTS assay (AID 1671201). Note: nearly all actives have a fitted effect of over 50% in size. Note: potency is the fitted concentration of half-maximal effect. An outline of the steps: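 P450-Glo CYP3A4 luminescent assay: compounds preincubated 10 min at room temperature with enzyme and proluciferin substrate, NADPH regeneration added, 1 h room-temperature reaction, stopped with luciferin detection reagent; luminescence read after 20 min. Ketoconazole positive control.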
Cytochrome P450 3A4 (Homo sapiens), sequence (P08684 whole entry, looked up): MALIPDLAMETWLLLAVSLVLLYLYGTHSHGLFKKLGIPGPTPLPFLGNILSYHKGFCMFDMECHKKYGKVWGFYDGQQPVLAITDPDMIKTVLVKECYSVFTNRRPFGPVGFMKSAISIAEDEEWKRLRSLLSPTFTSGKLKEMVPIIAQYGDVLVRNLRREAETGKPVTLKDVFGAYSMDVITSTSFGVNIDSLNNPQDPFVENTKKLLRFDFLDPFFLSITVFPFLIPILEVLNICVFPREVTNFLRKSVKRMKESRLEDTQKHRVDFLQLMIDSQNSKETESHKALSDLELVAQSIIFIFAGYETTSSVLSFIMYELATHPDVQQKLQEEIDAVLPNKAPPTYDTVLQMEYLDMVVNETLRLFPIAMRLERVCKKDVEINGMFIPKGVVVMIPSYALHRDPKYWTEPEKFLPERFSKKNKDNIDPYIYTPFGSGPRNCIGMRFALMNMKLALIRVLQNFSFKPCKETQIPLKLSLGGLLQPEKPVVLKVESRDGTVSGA

For assay [11], the target named is Nuclear receptor subfamily 1 group I member 2 (Homo sapiens) (UniProt O75469). Put plainly: Human pregnane X receptor (PXR) small molecule agonists, qHTS assay (AID 1346982). Note: nearly all actives have a fitted effect of over 35% in size. Note: potency is the fitted concentration of half-maximal effect. An outline of the steps:
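Agonist mode: luminescence from ONE-Glo after 24 h compound exposure at 37C in HepG2 cells carrying hPXR-responsive CYP3A4 luciferase, plated in charcoal-stripped serum medium 5 h beforehand.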

“And” between values parts separate entries of the source, which are not always exact repeats. Equal values may be shown once. Inconclusive results are not listed. The source holds several records for some structures; these can differ, active in one and inactive in another. The source made the active and inactive calls. Calls come from the whole dose curve; as a rule, active = well fitted curve in the direction sought with a large enough effect in the repeat runs; inconclusive = weak or mixed curves; inactive = no such curve, though single readings can be large; an effect the other way counts as inactive or inconclusive.

Cytochrome P450 1A2 (Homo sapiens), sequence (P05177 whole entry, looked up): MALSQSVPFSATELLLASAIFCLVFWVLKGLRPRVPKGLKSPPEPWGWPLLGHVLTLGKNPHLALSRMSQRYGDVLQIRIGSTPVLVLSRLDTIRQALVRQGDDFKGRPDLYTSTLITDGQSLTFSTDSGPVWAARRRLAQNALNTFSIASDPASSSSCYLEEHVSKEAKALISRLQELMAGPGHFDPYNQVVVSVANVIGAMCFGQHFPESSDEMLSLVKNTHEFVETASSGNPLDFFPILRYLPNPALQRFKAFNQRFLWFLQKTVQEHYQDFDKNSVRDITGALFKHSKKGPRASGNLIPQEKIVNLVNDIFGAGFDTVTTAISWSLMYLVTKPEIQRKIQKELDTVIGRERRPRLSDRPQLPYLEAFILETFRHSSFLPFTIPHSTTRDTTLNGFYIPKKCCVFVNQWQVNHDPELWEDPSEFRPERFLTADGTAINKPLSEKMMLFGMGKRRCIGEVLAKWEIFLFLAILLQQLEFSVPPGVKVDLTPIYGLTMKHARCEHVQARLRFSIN
Cytochrome P450 2D6 (Homo sapiens), sequence (P10635 whole entry, looked up): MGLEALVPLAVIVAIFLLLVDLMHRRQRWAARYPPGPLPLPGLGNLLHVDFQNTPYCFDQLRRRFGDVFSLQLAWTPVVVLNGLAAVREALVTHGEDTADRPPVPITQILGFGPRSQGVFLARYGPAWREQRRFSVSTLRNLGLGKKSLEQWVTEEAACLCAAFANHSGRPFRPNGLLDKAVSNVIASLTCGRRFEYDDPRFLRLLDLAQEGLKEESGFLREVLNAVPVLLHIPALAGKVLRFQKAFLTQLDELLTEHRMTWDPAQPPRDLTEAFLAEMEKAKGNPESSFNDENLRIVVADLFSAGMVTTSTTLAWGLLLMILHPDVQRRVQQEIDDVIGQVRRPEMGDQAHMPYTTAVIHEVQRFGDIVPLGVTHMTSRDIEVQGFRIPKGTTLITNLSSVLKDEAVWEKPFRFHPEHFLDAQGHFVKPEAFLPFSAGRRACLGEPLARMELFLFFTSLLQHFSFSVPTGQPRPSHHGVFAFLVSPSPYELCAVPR
Nuclear receptor subfamily 1 group I member 2 (Homo sapiens), sequence (O75469 whole entry, looked up): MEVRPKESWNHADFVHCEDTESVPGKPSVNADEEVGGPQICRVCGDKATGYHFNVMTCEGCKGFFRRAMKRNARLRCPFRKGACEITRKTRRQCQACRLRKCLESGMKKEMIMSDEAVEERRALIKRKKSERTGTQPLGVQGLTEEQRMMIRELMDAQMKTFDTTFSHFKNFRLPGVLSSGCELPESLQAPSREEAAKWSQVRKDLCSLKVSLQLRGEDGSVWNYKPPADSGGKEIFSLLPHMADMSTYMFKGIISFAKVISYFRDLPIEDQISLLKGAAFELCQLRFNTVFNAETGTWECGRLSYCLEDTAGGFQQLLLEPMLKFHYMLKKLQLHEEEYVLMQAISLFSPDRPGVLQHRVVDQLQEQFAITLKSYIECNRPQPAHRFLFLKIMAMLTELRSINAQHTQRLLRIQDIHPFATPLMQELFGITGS
Cytochrome P450 2C19 (Homo sapiens), sequence (P33261 whole entry, looked up): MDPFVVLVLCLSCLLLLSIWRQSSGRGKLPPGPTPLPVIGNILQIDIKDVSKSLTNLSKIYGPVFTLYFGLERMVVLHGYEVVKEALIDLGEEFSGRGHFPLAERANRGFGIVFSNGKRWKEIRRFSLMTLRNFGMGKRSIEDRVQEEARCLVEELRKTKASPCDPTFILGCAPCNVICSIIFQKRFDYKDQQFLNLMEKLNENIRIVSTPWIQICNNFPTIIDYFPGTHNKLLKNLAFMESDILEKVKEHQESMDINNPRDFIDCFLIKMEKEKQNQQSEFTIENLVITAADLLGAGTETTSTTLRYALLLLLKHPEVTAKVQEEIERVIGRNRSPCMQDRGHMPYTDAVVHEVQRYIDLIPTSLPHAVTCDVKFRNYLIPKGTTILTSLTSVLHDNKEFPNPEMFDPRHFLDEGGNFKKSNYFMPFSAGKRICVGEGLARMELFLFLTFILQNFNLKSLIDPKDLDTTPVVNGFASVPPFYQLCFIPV

`CCCC(CC)CCCCCCCN` (configuration not stated): the Potency entry in [1], in [2], in [3] and in assay [4] was “inactive” throughout. For the same compound, the Potency is 0.817 µM (active) in [5]; 0.365 µM (active) in assay [6]; 25.8 µM (active) in assay [7]; 5.15 µM (active) in assay [8]; 28.2 µM (active) in assay [9]; 3.25 µM (active) in assay [10].

`CC(C)c1ccccc1N`: the Potency result in assay [1], in assay [2], in assay [3], in assay [4], in assay [5] and in assay [8] was “inactive” each time. In addition, in assay [9], the Potency entry was “inactive”. In addition, the Potency in [6] was 39.9 µM (active); in assay [10] it was 28.3 µM (active).

For the compound `NC(=O)c1ccccc1N`, the Potency entry in assay [1], in assay [2], in assay [3], in [4], in assay [11] and in assay [7] was “inactive” in each case. For the same compound, the Potency result in assay [9] and in assay [10] was “inactive” each time. Moreover, the Potency in assay [6] was 35.8 µM (active); in [8] it was 31.9 µM (active).

On to `CCC(C)c1cc([N+](=O)[O-])cc([N+](=O)[O-])c1OC(=O)OC(C)C` (configuration not stated), for which the Potency entry in assay [1], in assay [3] and in assay [9] was “inactive” throughout. The Potency in [2] is 61.1 µM (active); in assay [4], 61.1 µM (active); in assay [11], 61.1 µM (active); in assay [6], 11.2 µM (active); in assay [7], 35.6 µM (active); in [8], 2.52 µM (active).

For `C=CC(=C)CCC=C(C)C`, the Potency result in assay [1], in assay [2], in assay [3], in assay [4], in [11] and in assay [5] was “inactive” throughout. In addition, the Potency entry in assay [8] and in [9] was “inactive” each time.

Consider `CC(C)(C)C1=CC(=O)C=C(C(C)(C)C)C1=O`, for which the Potency result in assay [1], in [2], in assay [4], in [11], in [5] and in assay [9] was “inactive” each time. The Potency result in [10] is “inactive”. Further, the Potency in assay [6] is 3.17 µM (active).

With `CC(C)(C)CC(C)(C)c1ccccc1O`, the Potency in assay [1] is 48.8 µM (active); in assay [2], 61.4 µM (active); in assay [4], 61.4 µM (active); in [11] it was 21.8 µM (active); in assay [7], 17.9 µM (active); in assay [8], 35.8 µM (active). Moreover, the Potency in assay [10] was 63.6 µM (active). Further, the Potency entry in [6] was “inactive”.

For the compound `CCNc1nc(NC(C)CC)nc(OC)n1` (configuration not stated), the Potency entry in [1], in assay [2], in [4], in assay [5], in [7] and in assay [9] was “inactive” in each case. Besides, in assay [10], the Potency result is “inactive”. Also, the Potency in [11] is 24.3 µM (active); in assay [6] it was 7.96 µM (active); in assay [8] it was 25.2 µM (active).

For the compound `c1ccc(Sc2ccccc2)cc1`, the Potency result in [1], in [2], in assay [4], in assay [11], in assay [5] and in assay [7] was “inactive” in each case. The Potency entry in assay [10] is “inactive”. Further, the Potency is 7.1 µM (active) in assay [6] and 31.7 µM (active) in assay [8].

Take `CCC(C)C(=O)OC` (configuration not stated): the Potency entry in assay [1], in assay [2], in [4], in [11], in [5] and in [6] was “inactive” throughout. The Potency entry in assay [7], in [8], in [9] and in [10] was “inactive” throughout.

For the compound `C=CC(C)C#N` (configuration not stated), the Potency entry in assay [1], in assay [2], in [3], in assay [11], in [5] and in assay [6] was “inactive” in each case. The Potency entry in [7], in assay [8], in assay [9] and in assay [10] was “inactive” throughout.

As for `CC(C)(c1cc(Br)c(O)c(Br)c1)c1cc(Br)c(O)c(Br)c1`, the Potency entry in assay [1], in assay [4], in assay [5], in [8] and in [9] was “inactive” in each case. Moreover, the Potency in [2] was 60.9 µM (active); in assay [11], 54.3 µM (active) and 60.9 µM (active) and 57.9 µM (active); in assay [6], 22.4 µM (active) and 35.5 µM (active); in assay [7], 31.6 µM (active) and 35.5 µM (active) and 30 µM (active); in assay [10] it was 56.2 µM (active) and inactive.

On to `NC(=O)c1nc(-c2cccc(-c3cc(F)ccc3OCC(F)(F)C(F)(F)F)c2)n[nH]1`, for which the Potency result in [1] is “inactive”. Further, the Potency in assay [2] is 54.5 µM (active); in assay [4] it was 61.1 µM (active); in assay [11] it was 61.1 µM (active); in assay [5] it was 79.6 µM (active); in assay [6], 28.3 µM (active); in assay [7], 28.3 µM (active). Besides, the Potency in assay [9] is 43.6 µM (active).

As for `CC(O)C#CC(C)O` (configuration not stated), the Potency entry in assay [1], in [4], in [7], in [9] and in assay [10] was “inactive” in each case. In addition, the Potency in assay [2] was 27 µM (active); in assay [11] it was 24.1 µM (active); in assay [5], 35.2 µM (active).

In the case of `c1cc2c3c(c1)ccc1cccc(c13)C2`, the Potency result in [1], in assay [2], in [3], in assay [4], in assay [9] and in assay [10] was “inactive” each time. Also, the values for the Potency in assay [6] and in [8] were 40.8 µM (active) and 3.63 µM (active), respectively.

As to `CCCCCCCCCCCCN(CCO)CCO`, the Potency in [1] is 30.5 µM (active); in [2], 43.1 µM (active); in assay [4], 68.3 µM (active); in assay [11] it was 15.3 µM (active); in assay [5] it was 11.2 µM (active); in assay [6] it was 25.1 µM (active). The figures for the Potency in assay [7], in assay [8] and in assay [9] were 63 µM (active), 11.2 µM (active) and 7.73 µM (active), respectively. Further, the Potency entry in [10] is “inactive”.

`Cn1cnc2ncnc(N)c21`: the Potency entry in [1], in [2], in [4], in assay [11], in [6] and in [7] was “inactive” throughout. The Potency result in [9] and in [10] was “inactive” each time. In addition, the Potency in [8] was 17.7 µM (active).

For the compound `O=C(Oc1ccccc1)c1cccc(C(=O)Oc2ccccc2)c1`, the Potency result in [1], in [3] and in assay [10] was “inactive” each time. The Potency in assay [2] is 51.2 µM (active); in assay [11], 0.456 µM (active); in assay [5] it was 28.9 µM (active); in [6], 2.98 µM (active); in [7], 7.48 µM (active).
